# Screening results as filed in PubChem.
# Most compounds without a hit are left out; they make up all but 15% or so of the library.
# Sm TGR block – qHTS Assay for the Inhibitors of Schistosoma Mansoni Peroxiredoxins; Schistosoma mansoni thioredoxin glutathione reductase (TGR), Q962Y6; purified TGR, DTNB reduction, TNB absorbance 405 nm; Potency, µM (highest dose often 114 µM), without a hit: at the top dose activity change, negative = inhibition, hits mostly inhibitors; 360,000 tested, 3% active; further: potency means the concentration at half of the fitted maximal effect; on the % scale 0 is the no-effect control and ±100 the full control effect; nearly all actives have a fitted effect of over 60% in size
#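 Kinetic colorimetric format: TGR-catalysed, NADPH-driven DTNB reduction monitored via TNB absorbance. Enzyme dispensed at 20 nM; compound exposure 15 min at room temperature before reaction start.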
# Pf growth 96h – Primary qHTS for delayed death inhibitors of the malarial parasite plastid, 96 hour incubation; 320,000 tested, 6.9% active; P. falciparum luciferase reporter growth, 96 h; Potency, µM (highest dose often 28.7 µM), for the others: top-dose activity change, negative = inhibition, most hits filed as inhibitors; further: potency means the concentration at half of the fitted maximal effect; on the % scale 0 is the no-effect control and ±100 the full control effect
#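 Parasite growth measured via integrated firefly luciferase reporter in P. falciparum. Infected erythrocytes at 2% hematocrit, 0.05% parasitemia final were treated 96 hours at 37 C under 5% CO2, and luminescence was read.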
# HCV inhibitor – qHTS Assay for Inhibitors of Hepatitis C Virus (HCV). 340,000 tested, 3.4% active. Huh7.5.1 HCVcc-Cre infection, luciferase reporter, 44 h. Potency, µM (doses to about 41.8 µM), without a hit: at the top dose activity change, negative = inhibition, hits mostly inhibitors; further: potency means the concentration at half of the fitted maximal effect; on the % scale 0 is the no-effect control and ±100 the full control effect
#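 Compounds are dispensed onto cells plated 4 h earlier at 1,000 per well, with HCVcc-Cre virus (about 0.5 moi) added next. Following 44 h of culture, luminescent signal is measured for 15 sec after 15 min with substrate at room temperature.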
# Pf growth 48h – Primary qHTS for delayed death inhibitors of the malarial parasite plastid, 48 hour incubation; P. falciparum luciferase growth in erythrocytes, 48 h; Potency, µM (doses to about 28.7 µM), for the others: at the top dose activity change, negative = inhibition, usual class: inhibitors; 310,000 tested, 5.9% active; AID 504832, 2011; further: potency means the concentration at half of the fitted maximal effect; on the % scale 0 is the no-effect control and ±100 the full control effect
#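 Luciferase-expressing P. falciparum in infected erythrocytes (2% hematocrit, 0.1% parasitemia final) in RPMI 1640/0.5% Albumax were exposed to compound for 48 hours at 37 C, 5% CO2; growth read as luminescence.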
# SARS PLP yeast – qHTS of Yeast-based Assay for SARS-CoV PLP; S. cerevisiae expressing SARS-CoV PLpro, growth rescue; Potency, µM (doses to about 32.9 µM), inactives show at the top dose activity, positive = growth rescue, hits mostly activators; 330,000 tested, 0.19% active; AID 485353, 2010; calls by dose curve; further: potency means the concentration at half of the fitted maximal effect; 0% is about no effect; nearly all actives have a fitted effect of over 55% in size
# HCMV antiviral – qHTS Assay for inhibitors of the human cytomegalovirus (HCMV); 410,000 tested, 4.5% active; AID 1259415, 2018; activity change, negative = inhibition, % at 57.5 µM; HFF cells, HCMV-luciferase reporter, 72 h; active compounds read low; in the data active means activity change below about -60%; inconclusive means no clear call, values can overlap the other calls; inactive means above about -39%; further: on the % scale 0 is the no-effect control and ±100 the full control effect
#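 Steps: HFFs plated, 16 h 37C; compounds added; HCMV-luciferase added to MOI 1 PFU/cell; 72 h 37C; OneGlo reagent, 5 min room temperature; luminescence read, normalized to controls.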
# The depositor's hits bear a star; ? = inconclusive; . = not tested or not shown; [ ] = dose if it differs, or a comment. Unless noted, the call rests on the fitted dose curve; in most records, active means well fitted curve in the direction sought with a large enough effect; inconclusive means small, poorly fitted or top-dose-only effect, or another doubt; inactive means no such curve, though single readings can be large; an effect the other way counts as inactive or inconclusive.
SMILES,Sm TGR block,Pf growth 96h,HCV inhibitor,Pf growth 48h,SARS PLP yeast,HCMV antiviral
COc1ccc(-c2nnc3c4ccccc4c(-c4ccccc4)nn23)cc1,1%,.,.,.,.,-3
COc1ccc(-c2nc3ccccc3n3c(-c4cccc(C)c4)c4c(=O)n(C)c(=O)n(C)c4c23)cc1,-6%,.,.,.,.,0
Cn1cnnc1SCC(=O)Nc1ncc([N+](=O)[O-])s1,.,.,-8%,.,-4%,-13
CCOc1ccc(NC(=O)c2sc3nc(-c4ccc(OC)cc4)cn3c2C)cc1,0%,.,.,.,.,40
CC(C)c1ccc(/C=N/NC(=O)C(=O)NCCCN2CCOCC2)cc1,8%,24%,?,1%,-3%,-62*
O=C(CSc1nc2scc(-c3ccco3)c2c(=O)n1-c1ccccc1)N1CCOCC1,45µM*,?,-5%,-22%,1%,-35
COc1ccc(C2N(C(=O)N(C)C)CCN2S(=O)(=O)c2ccc(OC)cc2)cc1 (stereo unspecified),-5%,27%,16%,?,1%,-13
COc1ccccc1CNC(=O)c1cc2cc(C)ccc2n1C,12%,.,.,.,.,?
CC1CCN(CCCNC(=O)c2n[nH]c(=O)c3ccccc23)CC1,25%,12µM*,1%,21%,-2%,58
O=S(=O)(Nc1ccc(O)c2ncccc12)c1ccccc1F,.,.,.,.,.,27
O=C(NCCc1ccccc1)c1ccc(NC(=O)C2CC2)cc1,.,.,-18%[8.37 µM],.,.,44
CCCNC(=S)N1CCC(NC(=O)C2CCCCC2)CC1,-10%,48%,6%,24%,3%,101
CC(C)CC(NC(=O)OC(C)(C)C)c1cn([C@@H](CCC(=O)OC(C)(C)C)C(=O)N2CCN(C(=O)OC(C)(C)C)CC2)nn1 (stereo partly specified),-16%,10µM*,13%,?,0%,14
Cc1cc(C(=O)N/N=C/c2sc(N3CCOCC3)nc2-c2ccccc2)c(C)o1,?,?,?,?,-2%,19
COc1cccc(-c2cc3nc(-c4ccccc4)cc(N4CCCC(O)C4)n3n2)c1 (stereo unspecified),20%,8%,4µM*,12µM*,-2%,-33
CSc1cccc(NC(=S)N2CCC(N(C)C3CCCC3)CC2)c1,-24%,?,?,-7%,-1%,-21
CC1(c2ccccc2Br)NC(=O)N(CC(=O)NC2CCCCC2)C1=O (stereo unspecified),7%,12µM*,14%,?,-10%,-12
CCC(=O)NC(c1cccc([N+](=O)[O-])c1)c1c(OC(C)=O)ccc2ccccc12 (stereo unspecified),-3%,23%,-14%,13µM*,-22%,33
O=C(Nc1cccc(S(=O)(=O)C(F)F)c1)c1ccc(S(=O)(=O)N2CCOCC2)cc1,-1%,.,-13%,-21%,2%,7
COc1cc(/C=N/NC(=O)c2cc(-c3cccn3C)n[nH]2)cc(OC)c1OC,?,23%,-6%,6.6µM*,7%,?
COc1cccc(NC(=O)CSc2nnnn2C2CCCCC2)c1,-5%,16%,-18%,17%,-1%,-40
CC(/C=C/c1ccc(Cl)o1)=C\C(=O)O,8.9µM*,1.5µM*,12%,14%,-4%,-1
COc1ccc(NC(=O)CCN2CCN(c3ccccc3F)CC2)c(OC)c1,-2%,10µM*,-20%,?,.,-6
CC(=O)Nc1ccc(S(=O)(=O)NCC2CCC(C(=O)NCc3ccccc3Cl)CC2)cc1 (stereo unspecified),6%,.,.,.,.,0
COc1ccccc1NC(=O)c1cc2c(-c3ccccc3)nn(-c3ccccc3)c2s1,0%,.,.,.,.,-61*
